“And” between values parts separate entries of the source, which are not always exact repeats. Equal values may be shown once. More than one record can exist for a structure, and the calls need not agree. The source made the active and inactive calls. The calls were made as follows: active = hit-call score of the fitted dose curve at least 0.9, where 1 is the maximum; inactive = score below 0.9.
The compounds below were run on Interleukin 17F (IL17F), IL17F (gene 112744) (assay: BSK_BT_xIL17F: BioMAP Diversity Plus: BT Assay for Interleukin 17F (IL17F) Biomarker Activity (AID 2284243)). Conditions: primary human B cells with PBMC.
Procedure: BSK_BT is a cell-based, multiplexed-readout assay that uses B cell and peripheral blood mononuclear cells, a human vascular primary cell co-culture, with measurements taken at 24 hours after chemical dosing in a microplate: 96-well plate.BSK_BT_xIL17F is an assay component measured in the BSK_BT assay. It measures secreted IL-17F related to regulation of gene expression using LumineX xMAP technology.Data from the assay component BSK_BT_xIL17F was analyzed at the endpoint, BSK_BT_xIL17F, in the positive analysis fitting direction relative to DMSO as the negative control and baseline of activity. Using a type of cytokine quantitation reporter, gain or loss-of-signal activity can be used to understand protein changes. To generalize the intended target to other relatable targets, this assay endpoint is annotated to the 'cytokine' intended target family, where the subfamily is 'interleukins'.
The levels of cell surface (or secreted, indicated by the prefix "s") biomarker endpoints were measured by ELISA. Overt cytotoxicity to cells in confluent adherent cultures (all systems other than the BT system) was assessed by measuring total protein levels using sulforhodamine B (SRB) staining in parallel cultures at the time of biomarker measurements, indicated as SRB endpoints. For proliferation assays for adherent cell types, individual cell types are cultured at sub-confluence and relative cell numbers quantified by SRB staining at time points optimized for each system (48 h: 3C and CASM3C systems; 72 h: BT and HDF3CGF systems; 96 h: SAg system). SRB was performed by staining cells with 0.1% SRB after fixation with 10% TCA and reading wells at 560 nm.Viability and proliferation of PBMC (T cells) was quantified by Alamar Blue reduction for the SAg and BT systems. For PBMC viability (referred to as PBMC Cytotoxicity within the assay endpoint names), cells were plated (75,000/well in a 96-well plate) and then chemical samples added for 1 h before addition of activators, SEB and TSST-1 (20 ng/mL final concentration each). Cells were incubated for 90 h. Then, Alamar Blue (20 uL/well) (Invitrogen, Cat DAL1100) was added for 6 h, and the plates were read with a fluorescence microplate reader at 546/580 nm (excitation/emission). For PBMC proliferation, cells were plated and activated as above but incubated for only 16 h prior to addition of Alamar Blue. Plates were read after 6 h.

Compound	outcome	AC50
O=C(O)C(F)(F)C(F)(F)C(=O)O	inactive	
Cc1ccc2c(c1N)C(=O)c1ccccc1C2=O		20 µM (active)
OCC(F)(F)OC(F)(F)C(F)(F)OC(F)(F)C(F)(F)OC(F)(F)F		30 µM (active) and 22.2 µM (active)
CCOP(=S)(OCC)SCS(=O)(=O)CC	inactive	
ClC(Cl)=C(c1ccc(Cl)cc1)c1ccccc1Cl		32.2 µM (active)
CCCCOCCOP(=O)(OCCOCCCC)OCCOCCCC	inactive	
CCOP(=S)(OCC)SCn1nnc2ccccc2c1=O		24 µM (active)
CC(C)(C)c1ccccc1OP(=O)(Oc1ccccc1)Oc1ccccc1		29 µM (active)
O=P(OCC(Br)CBr)(OCC(Br)CBr)OCC(Br)CBr (centres undefined)		27.7 µM (active)
FC(F)(F)C(F)(C(F)(F)F)C(F)(F)C(F)(F)CC1CO1 (centres undefined)	inactive	
CC(C)Nc1ccc(Nc2ccccc2)cc1		4.55 µM (active)
O=S1(=O)OCC2C(CO1)C1(Cl)C(Cl)=C(Cl)C2(Cl)C1(Cl)Cl (centres undefined)		28.3 µM (active)
CCCCC(CC)COC(=O)c1c(Br)c(Br)c(Br)c(Br)c1C(=O)OCC(CC)CCCC (centres undefined)	inactive	
O=S(=O)(F)C(F)(F)C(F)(F)C(F)(F)C(F)(F)C(F)(F)C(F)(F)C(F)(F)C(F)(F)F	inactive	
CCCCC(CC)COP(=O)(Oc1ccccc1)Oc1ccccc1 (centres undefined)		20 µM (active)
COP(=O)(O)OC	inactive	
O=c1ssc(Cl)c1Cl		6.3 µM (active)
N#Cc1c(-c2ccc(Cl)cc2)[nH]c(C(F)(F)F)c1Br		1.63 µM (active)
c1ccc2c(c1)sc1ccccc12	inactive	

Compound	outcome	AC50
C=CC(=O)OCC(CC)(COC(=O)C=C)COC(=O)C=C		1.87 µM (active)
CC(Cl)CN(C)C (centres undefined)	inactive	
Cc1c([N+](=O)[O-])cc2c(c1[N+](=O)[O-])C(C)(C)CC2(C)C		20 µM (active)
O=C(O)C(F)(F)OC(F)(F)C(F)(F)OC(F)(F)C(=O)O	inactive	
CCOP(=S)(NC(C)C)Oc1ccccc1C(=O)OC(C)C (centres undefined)		28.7 µM (active)
N#Cc1cc([N+](=O)[O-])ccc1N	inactive	
OCC(F)(F)OC(F)(F)C(F)(F)OC(F)(F)C(F)(F)OC(F)(F)CO		22.8 µM (active) and 20.7 µM (active)
O=C(O)C(F)(OC(F)(F)C(F)(F)C(F)(F)F)C(F)(F)F (centres undefined)	inactive	
CC(O)C(F)(F)C(F)(F)F (centres undefined)	inactive	
CCOP(=S)(OCC)SCSc1ccc(Cl)cc1	inactive	
COP(N)(=S)OC	inactive	
C=CC(=O)OCC(F)(F)C(F)F		12.4 µM (active) and 21.8 µM (active)
CCOP(=S)(S)OCC	inactive	
O=C(O)C(F)(F)OC(F)(F)C(F)(F)OC(F)(F)F	inactive	
OCC(F)(F)OC(F)(F)C(F)(F)OC(F)(F)CO	inactive	
NC(=O)C(F)(F)C(F)(F)F	inactive	
O=C(O)C=CC(F)(C(F)(F)F)C(F)(F)F	inactive	0.219 µM (active)
COC(=O)C(F)(F)C(F)(F)OC(F)(C(F)(F)F)C(F)(F)OC(F)=C(F)F (centres undefined)	inactive	
Nc1ccc([N+](=O)[O-])cc1Cl	inactive	

— PubChem BioAssay (EPA / NIEHS)
